Compounds with a hit are over-represented: about 1.4% of the library has one in this group of screens.
Bim-Bcl-2: inhibitors of Bim-Bcl-2 binding, primary screen, biochemical, multiplexed, human Bcl-2 family; Apoptosis regulator Bcl-2 (Homo sapiens), P10415; Bead-based flow cytometry, Bim peptide-Bcl-2 binding; inhibition, % at 10 µM; hit rate 0.06% among 190,000; in the data active means inhibition above about 40%
Bim-Bcl-XL: inhibitors of Bim-Bcl-XL binding, primary screen, biochemical, multiplexed, bead flow cytometry, human Bcl-XL | hit rate 0.04% among 190,000 | AID 1007, 2008 | Bim peptide-Bcl-XL binding, fluorescence | inhibition, % at 10 µM | Bcl-2-like protein 1 (Homo sapiens), Q07817
Wee1 degr inh: Wee1 degradation inhibitors, primary screen, cell-based, HeLa, Wee1K328M-luciferase, luminescence | Wee1-like protein kinase (Homo sapiens), P30291 | hit rate 1.2% among 220,000 | HeLa Luc-Wee1K328M stability; 100% = proteasome inhibitor MG132 effect | reporter increase, % at 5 µM;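 active means activation above the mean of all tested compounds plus 3 SD, set per screening run, cut at about 8.8% in these data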;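 further: cells exposed to compound for 20 h before luminescence read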
Target sequence (P30291 whole entry K328M): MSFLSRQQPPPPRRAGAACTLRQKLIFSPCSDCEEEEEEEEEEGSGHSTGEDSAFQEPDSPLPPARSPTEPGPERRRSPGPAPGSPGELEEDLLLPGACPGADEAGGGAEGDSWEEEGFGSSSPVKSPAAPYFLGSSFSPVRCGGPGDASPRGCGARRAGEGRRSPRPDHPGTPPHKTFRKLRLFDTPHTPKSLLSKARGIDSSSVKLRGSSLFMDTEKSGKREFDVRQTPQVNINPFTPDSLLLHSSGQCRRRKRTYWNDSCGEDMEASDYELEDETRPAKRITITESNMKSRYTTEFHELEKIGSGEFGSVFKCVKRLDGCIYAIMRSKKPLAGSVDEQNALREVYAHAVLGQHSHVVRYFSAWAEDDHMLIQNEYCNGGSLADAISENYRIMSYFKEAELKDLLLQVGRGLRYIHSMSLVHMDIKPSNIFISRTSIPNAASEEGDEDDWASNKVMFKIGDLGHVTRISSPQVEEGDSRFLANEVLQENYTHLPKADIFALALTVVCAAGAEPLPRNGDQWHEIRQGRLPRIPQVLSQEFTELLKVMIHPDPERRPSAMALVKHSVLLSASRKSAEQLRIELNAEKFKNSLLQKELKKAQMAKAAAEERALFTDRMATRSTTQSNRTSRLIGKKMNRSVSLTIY
Bim-Bcl-W: inhibitors of Bim binding to Bcl-W, primary screen, biochemical, multiplexed, bead-based flow cytometry; Bcl-2-like protein 2 (Homo sapiens), Q92843; Bim peptide-Bcl-W binding; inhibition, % at 10 µM; hit rate 0.02% among 190,000;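 further: higher means less fluorescent Bim peptide bound to Bcl-W beads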
Bcl-B Bim block: inhibitors of Bim-Bcl-B binding, primary screen, biochemical, multiplexed, human Bcl-2 family | Bcl-2-like protein 10 (Homo sapiens), Q9HD36 | bead-based flow cytometry, Bim peptide-Bcl-B binding | inhibition, % at 10 µM | hit rate 0.073% among 190,000
Bim-Bfl-1: inhibitors of Bim binding to Bfl-1, primary screen, biochemical, multiplexed, bead-based flow cytometry; Bcl-2-related protein A1 (Homo sapiens), Q16548; Bim-Bfl-1 binding inhibition; inhibition, % at 10 µM; hit rate 0.12% among 190,000
Wee1 degr conf: Wee1 degradation inhibitors, confirmation, cell-based, HeLa, Wee1K328M-luciferase, luminescence, triplicate; shares compounds with Wee1 degr inh; HeLa Luc-Wee1K328M degradation; vehicle 0%, proteasome-blocked wells 100%; hit rate 4% among 1,100; activation, % at 5 µM; AID 1410, 2008; in the data active means activation above about 8.9%
A number is an active result. Unless noted, no stated cut-off is given here; in the data, active means inhibition above about 40%.

Screening Cc1ccc2nsnc2c1S(=O)(=O)NCCc1c(C)[nH]c2ccc(F)cc12 returned Bim-Bcl-2 inactive, Bim-Bcl-XL inactive, Wee1 degr inh inactive, Bim-Bcl-W inactive, Bcl-B Bim block inactive and Bim-Bfl-1 inactive.
`CC(C)(C)c1ccc(C2(C)NC(=O)N(CC(=O)Nc3ccc4c(c3)OCO4)C2=O)cc1` (stereo not drawn) gave Bim-Bcl-2 inactive, Bim-Bcl-XL inactive, Wee1 degr inh 14.1, Bim-Bcl-W inactive, Bcl-B Bim block inactive, Bim-Bfl-1 inactive and Wee1 degr conf inactive.
O=C(NCCc1ccccc1)c1c(F)c(F)c(F)c(F)c1F was read as Bim-Bcl-2 inactive, Bim-Bcl-XL inactive, Wee1 degr inh 23.8, Bim-Bcl-W inactive, Bcl-B Bim block inactive, Bim-Bfl-1 inactive and Wee1 degr conf inactive.
O=C(NCCc1ccccc1)c1cc(=O)[nH]c2ccccc12 was read as Bim-Bcl-2 inactive, Bim-Bcl-XL inactive, Wee1 degr inh 11.4, Bim-Bcl-W inactive, Bcl-B Bim block inactive, Bim-Bfl-1 inactive and Wee1 degr conf inactive.
Screening c1ccc(-n2cnnc2SCc2cn3ccsc3n2)cc1 returned Bim-Bcl-2 inactive, Bim-Bcl-XL inactive, Wee1 degr inh 13.0, Bim-Bcl-W inactive, Bcl-B Bim block inactive, Bim-Bfl-1 inactive and Wee1 degr conf inactive.
Screening CCNC(=S)N1CCN(CC(=O)Nc2ccc(OC)cc2)CC1 returned Bim-Bcl-2 inactive, Bim-Bcl-XL inactive, Wee1 degr inh 12.3, Bim-Bcl-W inactive, Bcl-B Bim block inactive, Bim-Bfl-1 inactive and Wee1 degr conf inactive.
`CCC(=O)NC(NC(=S)Nc1ccc(S(N)(=O)=O)cc1)C(Cl)(Cl)Cl` (stereo not drawn) gave Bim-Bcl-2 inactive, Bim-Bcl-XL inactive, Wee1 degr inh inactive, Bim-Bcl-W inactive, Bcl-B Bim block inactive and Bim-Bfl-1 inactive.
CCOc1ccc(C(=O)CSCCC(=O)O)cc1 was read as Bim-Bcl-2 inactive, Bim-Bcl-XL inactive, Wee1 degr inh inactive, Bim-Bcl-W inactive, Bcl-B Bim block inactive and Bim-Bfl-1 inactive.
For CCSc1nc2n(n1)C(c1cccc(F)c1)C1=C(CCCC1=O)N2 (stereo not drawn) the results were Bim-Bcl-2 inactive, Bim-Bcl-XL inactive, Wee1 degr inh inactive, Bim-Bcl-W inactive, Bcl-B Bim block inactive and Bim-Bfl-1 inactive.
O=C(Nc1nnc(-c2ccncc2)o1)c1ccccc1 was read as Bim-Bcl-2 inactive, Bim-Bcl-XL inactive, Wee1 degr inh 22.0, Bim-Bcl-W inactive, Bcl-B Bim block inactive, Bim-Bfl-1 inactive and Wee1 degr conf inactive.
`Cc1cc(-c2nn(-c3ccccc3F)cc2CN2CCC(O)CC2)c(C)s1` gave Bim-Bcl-2 inactive, Bim-Bcl-XL inactive, Wee1 degr inh inactive, Bim-Bcl-W inactive, Bcl-B Bim block inactive and Bim-Bfl-1 inactive.
CCOC(=O)C1(CCCc2ccccc2)CCN(Cc2ccn[nH]2)CC1 was read as Bim-Bcl-2 inactive, Bim-Bcl-XL inactive, Wee1 degr inh inactive, Bim-Bcl-W inactive, Bcl-B Bim block inactive and Bim-Bfl-1 inactive.
Screening CC(=O)Nc1cccc(-c2cn3ccccc3n2)c1 returned Bim-Bcl-2 inactive, Bim-Bcl-XL inactive, Wee1 degr inh 11.3, Bim-Bcl-W inactive, Bcl-B Bim block inactive, Bim-Bfl-1 inactive and Wee1 degr conf inactive.
Cc1ccc(NC(=O)N2CCCC2C(=O)NCC2CCCO2)cc1 (stereo not drawn) was read as Bim-Bcl-2 inactive, Bim-Bcl-XL inactive, Wee1 degr inh inactive, Bim-Bcl-W inactive, Bcl-B Bim block inactive and Bim-Bfl-1 inactive.
For Cc1ccc(Nc2c(-c3ccco3)nc3nc(C)cc(C)n23)cc1 the results were Bim-Bcl-2 inactive, Bim-Bcl-XL inactive, Wee1 degr inh 31.4, Bim-Bcl-W inactive, Bcl-B Bim block inactive, Bim-Bfl-1 inactive and Wee1 degr conf inactive.
Screening Cc1csc(NC(=O)c2ccco2)c1C(=O)c1ccccc1 returned Wee1 degr inh 12.2 and Wee1 degr conf inactive.
C#CCOCCOCCOCCNc1nc(N2CCN(C(=O)[C@H]([C@@H](C)CC)n3cc([C@@H](N)CC(C)C)nn3)CC2)nc(N2CCN(C(=O)[C@H](CCCCN)n3cc([C@@H](N)CC(C)C)nn3)CC2)n1 was read as Bim-Bcl-2 inactive, Bim-Bcl-XL inactive, Wee1 degr inh inactive, Bim-Bcl-W inactive, Bcl-B Bim block inactive and Bim-Bfl-1 inactive.
`O=CN1CCN(C(=O)c2ccccc2Cl)CC1` gave Bim-Bcl-2 inactive, Bim-Bcl-XL inactive, Wee1 degr inh inactive, Bim-Bcl-W inactive, Bcl-B Bim block inactive and Bim-Bfl-1 inactive.
For CNCC(O)COc1cccc(OC)c1 (stereo not drawn) the results were Bim-Bcl-2 inactive, Bim-Bcl-XL inactive, Wee1 degr inh 11, Bim-Bcl-W inactive, Bcl-B Bim block inactive, Bim-Bfl-1 inactive and Wee1 degr conf inactive.
`CC(C)CC1c2[nH]c3ccccc3c2CCN1C(=O)c1cnccn1` (stereo not drawn) gave Bim-Bcl-2 inactive, Bim-Bcl-XL inactive, Wee1 degr inh 19.2, Bim-Bcl-W inactive, Bcl-B Bim block inactive, Bim-Bfl-1 inactive and Wee1 degr conf inactive.
COc1ccc(OC)c(-c2csc(NC(=O)c3ccc4c(c3)OCO4)n2)c1 was read as Bim-Bcl-2 inactive, Bim-Bcl-XL inactive, Wee1 degr inh inactive, Bim-Bcl-W inactive, Bcl-B Bim block inactive and Bim-Bfl-1 inactive.
For NC(=O)c1cnn(-c2ccc3ccccc3c2)c1N the results were Bim-Bcl-2 inactive, Bim-Bcl-XL inactive, Wee1 degr inh inactive, Bim-Bcl-W inactive, Bcl-B Bim block inactive and Bim-Bfl-1 inactive.
`CN(CC(=O)Nc1ccc(Cl)cc1)C(=O)c1cccc(S(=O)(=O)N(C)C)c1` gave Bim-Bcl-2 inactive, Bim-Bcl-XL inactive, Wee1 degr inh inactive, Bim-Bcl-W inactive, Bcl-B Bim block inactive and Bim-Bfl-1 inactive.
Screening O=C(NCC1CCCO1)c1ccc(/C=N/O)nc1 (stereo not drawn) returned Bim-Bcl-2 inactive, Bim-Bcl-XL inactive, Wee1 degr inh inactive, Bim-Bcl-W inactive, Bcl-B Bim block inactive and Bim-Bfl-1 inactive.
`OCCNCCSc1nc(C2CCCCC2)n(-c2ccccc2Cl)n1` gave Wee1 degr inh inactive.

Assay outcomes: PubChem, several laboratories
